Screening results: PubChem BioAssay, National Center for Advancing Translational Sciences (NCATS)
Sampled rows, rich in hits. Any-hit rate of the full collection: about 5.2%.
Sfp inh: blocks B. subtilis Sfp PPTase activity; Q9F4F7; AID 1490; actives 3.5% (n = 310,000); Potency, µM, for inactives: largest response in the series, negative = inhibition, actives largely listed as inhibitors; Biochemical Sfp PPTase activity, qHTS;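 also: the enzyme is Sfp with the accession as filed and its product quenches rhodamine fluorescence; potency is read from the fitted curve at half-maximal effect; 0% = enzyme reaction without inhibitor and -100% = no enzyme wells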
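Fluorescence-quenching assay with 15 nM Sfp, 5 uM rhodamine-CoA and 12.5 uM BHQ-2-labelled ybbR peptide in pH 7.6 Hepes/MgCl2 buffer. Enzyme was pre-incubated with compound for 15 min at room temperature. Rate was taken from the 30-min fluorescence change (525/598 nm).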
Tau fibril FP: blocks human tau fibril formation measured by polarization | P10636 | AID 1468 | K18 P301L tau heparin fibrillization, Alexa594 FP, 6 h | Potency, µM (doses to about 57.7 µM), inactives show top-dose activity, negative = inhibition, usual class: inhibitors | actives 0.39% (n = 280,000); also: potency is read from the fitted curve at half-maximal effect; nearly all actives have a fitted effect of over 55% in size
Target sequence (P10636 561-689 P618L limits assumed): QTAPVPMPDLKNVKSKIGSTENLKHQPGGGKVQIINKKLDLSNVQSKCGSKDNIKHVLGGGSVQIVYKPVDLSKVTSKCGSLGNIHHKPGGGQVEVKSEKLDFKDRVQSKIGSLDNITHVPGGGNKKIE
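Heparin (20 uM) drove fibril formation of recombinant tau K18 P301L, 15 uM unlabeled with 0.24 uM Alexa 594 label, for 6 hr at 37 C in 100 mM sodium acetate pH 7. Fluorescence polarization (555/632 nm) read 1 hr after 30 uM ThT.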
Tau ThT inhib: tau fibrillization inhibition (ThT binding); Potency, µM (titrated, usually from 57.4 µM), without a hit: top-dose activity, negative = inhibition, most hits filed as inhibitors; P10636; actives 2.1% (n = 270,000); recombinant tau K18 P301L, heparin-induced fibrillization, ThT fluorescence; also: potency is read from the fitted curve at half-maximal effect; nearly all actives have a fitted effect of over 55% in size
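Using a mix of unlabeled (15 uM) and Alexa 594-labeled (0.24 uM) tau K18 P301L, heparin-triggered fibrillization over 6 hr at 37 C was scored by ThT fluorescence.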
Tau fluor cs: counter-screen for tau fibril formation inhibitors | AID 1463 | Potency, µM (highest dose often 57.7 µM), without a hit: at the top dose activity change, negative = decrease | tau K18 P301L (four-repeat tau fragment) Alexa594 fluorescence, heparin fibrillization | actives 0.93% (n = 280,000); also: potency is read from the fitted curve at half-maximal effect; nearly all actives have a fitted effect of over 55% in size
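Human K18 P301L tau (15 uM unlabeled plus 0.24 uM Alexa 594-labeled, final) in 100 mM sodium acetate pH 7 was mixed with compound and 20 uM heparin and incubated 6 hr at 37 C.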
Coupling enz: counter-screen for Giardia aldolase inhibitors: coupling enzyme system | activity change, negative = inhibition, % at 58.2 µM, hits read low | actives 0.67% (n = 290,000) | AID 2472 | coupling enzyme system counterscreen, AmpLite Red fluorescence; in the data active = activity change below about -30%
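Activity here indicates interference with the coupling reaction, not aldolase inhibition. Compounds at 57.5 uM final met coupling enzymes for 10 min at RT; substrate and AmpLite Red detection followed, with a 525/598 nm fluorescence read after 20 min.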
Active calls of the source: *; [ ] = another dose, or the depositor's remark. Unless noted, calls follow the shape of the dose curve; as a rule, active = well fitted curve in the direction sought with a large enough effect; inconclusive = small, poorly fitted or top-dose-only effect, or another doubt; inactive = no such curve, though single readings can be large; an effect the other way counts as inactive or inconclusive. Unless noted, % is scaled to controls: 0 for no effect and ±100 for the full control effect.

What do the screens show for `Cc1ccc(Cl)cc1NS(=O)(=O)c1cc2c3c(c1)CC(=O)N3CCC2`?
Tau fibril FP: 4.4%; Tau ThT inhib: 2.0%; Tau fluor cs: 5.1%

What do the screens show for `COc1ccccc1C(=O)Nc1cccc(C(=O)OCc2cc(=O)n3ccsc3n2)c1`?
Tau fibril FP: -14.8%; Tau ThT inhib: inconclusive; Tau fluor cs: -10.0%

What do the screens show for `CCC(C)CCCCC(=O)NC(CCN)C(=O)NC(C(=O)NC(CCN)C(=O)NC1CCNC(=O)C(C(C)O)NC(=O)C(CCN)NC(=O)C(CCN)NC(=O)C(CC(C)C)NC(=O)C(Cc2ccccc2)NC(=O)C(CCN)NC1=O)C(C)O` (stereo not drawn)?
Sfp inh: 28.2µM*; Tau fibril FP: 0.0%; Tau ThT inhib: -12.8%; Tau fluor cs: -22.0%; Coupling enz: 2.4

How did COc1ccc(-c2nn(-c3ccccc3)cc2C(=O)Nc2ccc(C(=O)O)cc2)cc1OC do in these assays?
Sfp inh: -1.2%; Coupling enz: 1.9

How did N#Cc1ccsc1NC(=O)c1cnccn1 do in these assays?
Sfp inh: 50.1µM*; Tau fibril FP: -0.8%; Tau ThT inhib: -17.1%; Tau fluor cs: -5.5%; Coupling enz: 3.6

What do the screens show for `CC(=O)c1ccc(NC(=O)CN2CCN(c3ncccn3)CC2)cc1`?
Sfp inh: inconclusive; Tau fibril FP: -1.9%; Tau ThT inhib: -5.6%; Tau fluor cs: -4.7%; Coupling enz: -54.8*

How did Nc1cc(-c2cccc(F)c2)nn1S(=O)(=O)c1cccc2nsnc12 do in these assays?
Sfp inh: -0.3%; Tau fibril FP: 11.5%; Tau ThT inhib: -1.8%; Tau fluor cs: -4.8%; Coupling enz: -3.1

What do the screens show for `CCOC(=O)N1CCN(Cc2ccccn2)CC1`?
Sfp inh: 79.4µM*; Tau fibril FP: 2.4%; Tau ThT inhib: -6.1%; Tau fluor cs: -0.8%; Coupling enz: -1.3

How did Cc1ccccc1Nc1cc(C(=O)NC2CCC(C)CC2)c2ccccc2n1 (stereo not drawn) do in these assays?
Tau fibril FP: 0.8%; Tau ThT inhib: -2.4%; Tau fluor cs: -8.5%

What do the screens show for `O=C(N/N=C/c1ccc(O)cc1)c1ccc(NC(=O)c2ccccc2Br)cc1`?
Sfp inh: 21.4%; Tau fibril FP: 6.6%; Tau ThT inhib: -28.5%; Tau fluor cs: inconclusive; Coupling enz: 1.8

Results for Cc1cccc(OCC(=O)NC(Cc2c[nH]c3ccccc23)C(=O)O)c1C (stereo not drawn) ?
Sfp inh: 50.1µM*; Tau fibril FP: 1.5%; Tau ThT inhib: inconclusive; Tau fluor cs: -9.2%; Coupling enz: -0.3

What do the screens show for `C[C@H]1C(c2ccc(F)cc2)=NN(c2ccccc2)[C@@H]1CO`?
Sfp inh: -8.0%; Tau fibril FP: inconclusive; Tau ThT inhib: inconclusive; Tau fluor cs: 25.1µM*[quencher]; Coupling enz: -0.1

How did C#CCOCCOCCOCCNc1nc(N2CCN(C(=O)[C@H](CCC(=O)O)n3cc(C(N)CO)nn3)CC2)nc(N2CCN(C(=O)[C@H](CCC(=O)O)n3cc(C(N)CC(C)C)nn3)CC2)n1 (stereo partly drawn) do in these assays?
Sfp inh: 89.1µM*; Tau fibril FP: -7.5%; Tau ThT inhib: 1.8%; Tau fluor cs: 9.6%; Coupling enz: -3.7

Results for O=c1cc(CN2CCN(Cc3ccccc3)CC2)c2ccc(O)c(O)c2o1 ?
Sfp inh: 79.4µM*; Coupling enz: -23.3

Results for Cc1ccc(C(=O)Nc2ncc([N+](=O)[O-])s2)cc1 ?
Sfp inh: -1.7%; Coupling enz: -29.4

How did Cc1cccc(NC(=O)c2sc3nc4c(cc3c2N)CN(Cc2ccccc2)CC4)c1 do in these assays?
Tau fibril FP: -0.2%; Tau ThT inhib: -16.0%; Tau fluor cs: -22.4%

Results for O=C1N2CCCc3cccc(c32)C12Nc1ccccc1S2 (stereo not drawn) ?
Sfp inh: 50.1µM*; Tau fibril FP: -0.9%; Tau ThT inhib: -5.5%; Tau fluor cs: -9.1%; Coupling enz: 5.6

How did O=CN/N=C/c1c(O)ccc2ccccc12 do in these assays?
Sfp inh: 11.8%; Tau fibril FP: -8.4%; Tau ThT inhib: -2.5%; Tau fluor cs: -8.7%; Coupling enz: -2.9

What do the screens show for `CC(=O)Nc1ccc(NC(=O)c2cc(-c3cc(C)cc(C)c3O)n[nH]2)cc1`?
Sfp inh: 7.8%; Coupling enz: -0.7

How did c1coc(-c2nc3n(n2)C2(CCCCC2)[C@@H]2CCCC[C@@H]2N3)c1 do in these assays?
Tau fibril FP: -0.6%; Tau ThT inhib: 2.2%; Tau fluor cs: -4.9%

How did COc1ccc(CNc2nc(-c3ccccc3OC)nc3ccccc23)c(OC)c1 do in these assays?
Sfp inh: inconclusive; Tau fibril FP: inconclusive; Tau ThT inhib: inconclusive; Tau fluor cs: -29.8%; Coupling enz: -0.3

What do the screens show for `COC(=O)C1=C(C)NC(=O)/C1=C\c1cc(C)n(-c2ccc(F)cc2)c1C`?
Sfp inh: 35.5µM*; Tau fibril FP: 1.4%; Tau ThT inhib: 15.8µM*; Tau fluor cs: inconclusive; Coupling enz: -14.7

How did Cc1cc(C)cc(OCC(=O)NCC2(N3CCOCC3)CCCCC2)c1 do in these assays?
Tau fibril FP: -4.8%; Tau ThT inhib: -6.5%; Tau fluor cs: -9.2%

What do the screens show for `CCN(CC)c1cc(C)c2cc(NC(=O)/C=C/c3cc(OC)c(OC)c(OC)c3)ccc2n1`?
Tau fibril FP: 8.6%; Tau ThT inhib: 4.47µM*; Tau fluor cs: inconclusive

How did CCN(CC)S(=O)(=O)c1ccc2[nH]cc(C(=O)NCCC3=CCCCC3)c(=O)c2c1 do in these assays?
Sfp inh: 2.3%; Tau fibril FP: 11.2µM*; Tau ThT inhib: 7.4%; Tau fluor cs: inconclusive; Coupling enz: -5.0

Results for CCC(C)n1c(NC(=O)c2ccccc2)c(C#N)c2nc3ccccc3nc21 (stereo not drawn) ?
Sfp inh: -16.9%; Tau fibril FP: 8.1%; Tau ThT inhib: inconclusive; Tau fluor cs: -14.9%; Coupling enz: -49.3*

How did C=CCSC(=C(C#N)C#N)c1cc2c([nH]1)CCCC2 do in these assays?
Sfp inh: -19.5%; Tau fibril FP: -1.3%; Tau ThT inhib: 10µM*; Tau fluor cs: inconclusive; Coupling enz: 4.8

How did CCOCCCNC(=S)NCCNc1nc2c(C)cccc2cc1C#N do in these assays?
Sfp inh: 50.1µM*; Tau fibril FP: -1.5%; Tau ThT inhib: -6.2%; Tau fluor cs: -8.0%; Coupling enz: -20.1

Results for COc1ccc(N(C)S(=O)(=O)c2cccc(C(=O)OCC(=O)Nc3sc4c(c3C#N)CCCCC4)c2)cc1 ?
Sfp inh: 17.7%; Tau fibril FP: 9.4%; Tau ThT inhib: -3.0%; Tau fluor cs: -16.1%; Coupling enz: 3.7

How did Cc1ccc(NC(=S)NNC(=S)Nc2cccc(C(F)(F)F)c2)cc1 do in these assays?
Sfp inh: 28.2µM*; Tau fibril FP: inconclusive; Tau fluor cs: 14.1µM*[quencher]; Coupling enz: -0.7

What do the screens show for `Cc1ccc(C(=O)/C=C/c2ccc(-c3ccccc3[N+](=O)[O-])o2)cc1`?
Sfp inh: -13.7%; Tau fibril FP: -3.7%; Tau ThT inhib: 8.91µM*; Tau fluor cs: inconclusive; Coupling enz: -11.2
